MOR-DOR inv ag = mu-delta opioid heterodimer inverse agonism; P35372+P41143; cell-based MOR-DOR heterodimer luminescence; inhibition, % at 9.3 µM; 340,000 tested, 0.21% active; AID 504357; in the data active = inhibition above about 22%, passing the limit was not always enough
MOR-DOR ag-1 = OPRM1-OPRD1 heterodimerization agonism. P35372+P41143. cells, luminescence. activation, % at 9.3 µM. 340,000 tested, 0.3% active
HTR5A inv ag = counter-screen for OPRM1-OPRD1 inverse agonists: human HTR5A inverse agonism. 340,000 tested, 0.083% active. HTR5A cell line, luminescence. inhibition, % at 9.3 µM. AID 504634; in the data active = inhibition mostly above about 23%, no sharp cut-off; inactive = mostly below about 18%
Target sequence (P47898 whole entry, looked up): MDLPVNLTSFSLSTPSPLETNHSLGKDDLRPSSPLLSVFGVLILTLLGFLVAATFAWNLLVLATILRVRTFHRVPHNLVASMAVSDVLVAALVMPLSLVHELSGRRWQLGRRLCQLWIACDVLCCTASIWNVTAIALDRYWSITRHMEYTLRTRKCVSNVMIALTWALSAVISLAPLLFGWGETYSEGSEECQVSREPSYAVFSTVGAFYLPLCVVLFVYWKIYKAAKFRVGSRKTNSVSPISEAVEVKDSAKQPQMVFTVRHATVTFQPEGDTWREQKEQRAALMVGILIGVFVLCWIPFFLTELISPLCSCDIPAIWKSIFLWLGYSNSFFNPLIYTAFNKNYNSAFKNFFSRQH
HTR5A ag = activates human HTR5A in OPRM1-OPRD1 agonist counter-screen | activation, % at 9.3 µM | AID 504692 | 340,000 tested, 0.61% active | P47898 | HTR5A agonist assay, luminescence, cell-based; in the data active = activation mostly above about 9.5%, no sharp cut-off; inactive = mostly below about 7.6%
MOR-DOR ag-2 = promotes OPRM1-OPRD1 heterodimerization in HTR5A counter-screen. shares compounds with HTR5A ag. U2OS counter-screen cells, complementation luminescence, 3 h. activation, % at 9.3 µM. 800 tested, 13% active. AID 504913
HTR5A ag conf = confirmation of human HTR5A agonists | shares compounds with HTR5A ag | HTR5A agonist cell assay, luminescence | activation, % at 9.3 µM | 800 tested, 17% active | AID 504915; in the data active = activation above about 17%
Large screens that a line does not name were inactive (follow-up assays come after a bar, where shown). The list is not random: actives were taken first. Their share in the collection is about 1.1%. Cut-off read from the data, not from the text of the source, unless noted: active = activation above about 18%; inactive = the rest.

Cc1coc2cc3oc(=O)c(CCC(=O)N4C[C@H]5C[C@@H](C4)c4cccc(=O)n4C5)c(C)c3cc12	HTR5A ag 25.9 | MOR-DOR ag-2 inactive | HTR5A ag conf 50.9
O=C(CCl)N1N=C(c2ccco2)CC1c1cccs1 (stereo not given)	none
Cc1cc(-c2nnc(SCC(=O)Nc3c(C)cccc3C)n2N)n[nH]1	none
Cc1ccc(C)c(NC(=O)COc2coc(CN3CCc4ccccc43)cc2=O)c1	HTR5A ag 16.1 | MOR-DOR ag-2 inactive | HTR5A ag conf inactive
Cc1cccc(C(=O)NCC(c2ccco2)N(C)C)c1 (stereo not given)	none
CC(C)Oc1ccc(C2CC(=O)NC2=O)cc1 (stereo not given)	none
CC(C)CN(C(=O)Cn1ccccc1=O)C1CCS(=O)(=O)C1 (stereo not given)	none
CC(=O)N1CCc2c(sc(NC(=O)C3COc4ccccc4O3)c2C(N)=O)C1 (stereo not given)	HTR5A ag 38.5 | MOR-DOR ag-2 inactive | HTR5A ag conf 49.3
c1ccc(Nc2ccccc2Nc2ccccn2)nc1	none
O=S1(=O)CCOC[C@H](c2ccccc2)N1Cc1ccccc1F	none
CC(C)Oc1ccc(C2CNC(=O)C2)cc1 (stereo not given)	HTR5A ag 23.1 | MOR-DOR ag-2 inactive | HTR5A ag conf 64.6
COc1ccc(/C=C(/NC(=O)c2ccc(OC)cc2)C(=O)NCCc2c[nH]c3ccccc23)cc1	none
COc1ccc(S(=O)(=O)N2CCN(Cc3cc(=O)n4ccccc4n3)CC2)cc1	HTR5A ag 16.0 | MOR-DOR ag-2 inactive | HTR5A ag conf inactive
CN(CC(=O)NC1CCN(Cc2ccccc2)CC1)S(=O)(=O)c1ccc(Br)s1	HTR5A ag 14.8 | MOR-DOR ag-2 inactive | HTR5A ag conf inactive
CCCCCCCCCCCCCCCC[n+]1ccc(/C=N/O)cc1	HTR5A ag 26.3 | MOR-DOR ag-2 inactive | HTR5A ag conf inactive
COC(=O)c1ccc(Cn2cc(Cl)cn2)cc1	HTR5A ag 23.9 | MOR-DOR ag-2 inactive | HTR5A ag conf inactive
CCCCc1cc(=O)oc2cc(OCC(=O)NC3CCN(Cc4ccccc4)CC3)ccc12	HTR5A ag 14.5 | MOR-DOR ag-2 inactive | HTR5A ag conf inactive
Cc1ccc(C2(c3ccc(C)cc3)CC2C(=O)NCc2cccnc2)cc1 (stereo not given)	none
C=CCN1CCc2c(cc(O)c(O)c2Cl)C(c2ccccc2)C1 (stereo not given)	HTR5A ag 25.8 | MOR-DOR ag-2 inactive | HTR5A ag conf inactive
CCSc1nnc2c(n1)OC(C)(C)Nc1ccccc1-2	none
Oc1ccc(CNc2ccc(F)cc2)c2cccnc12	HTR5A ag 23.4 | MOR-DOR ag-2 inactive | HTR5A ag conf inactive
COc1ccc(CNC(=O)CN(CC2CCCO2)C(=O)CNS(=O)(=O)c2ccccc2)cc1 (stereo not given)	HTR5A ag 17.5 | MOR-DOR ag-2 inactive | HTR5A ag conf inactive
CN(C)C(=O)CSc1nnc(Cc2ccccc2)n1CC1CCCO1 (stereo not given)	none
CCOC(=O)N1C(=O)NC(=O)C1c1ccccc1 (stereo not given)	none
Cc1ccccc1NC(=O)COc1coc(CN2CCCc3ccccc32)cc1=O	none
Cn1cc(S(=O)(=O)NCc2cccs2)c(=O)n(C)c1=O	HTR5A ag 19.2 | MOR-DOR ag-2 inactive | HTR5A ag conf inactive
CN(C)CCCN(C(=O)c1ccc(S(=O)(=O)N2CCOCC2)cc1)c1nc2ccc(F)cc2s1	none
COc1ccccc1N(C(=O)c1ccco1)C(C(=O)NC1CCCC1)c1ccncc1 (stereo not given)	none
CCOc1ccc(C(C)=O)cc1COC(=O)c1ccccc1C(=O)N(C)Cc1ccccc1	none
COc1cc(C#Cc2c(-c3cncn3C)n(C)c3ccc(-c4ccc(CN5CCOCC5)cc4)cc23)cc(OC)c1	HTR5A ag 16.4 | MOR-DOR ag-2 19.6 | HTR5A ag conf inactive
CCOC(=O)N1CCc2c(sc(NC(=O)C3COc4ccccc4O3)c2C(N)=O)C1 (stereo not given)	HTR5A ag 44.4 | MOR-DOR ag-2 inactive | HTR5A ag conf 59.6
O=C(O)C1CCCCC1C(=O)NCCc1c[nH]c2ccccc12 (stereo not given)	HTR5A ag 44.8 | MOR-DOR ag-2 inactive | HTR5A ag conf inactive
CCCCNc1c(-c2cccc(-c3cc(C(C)=O)cs3)c2)nc2cc(C)ccn12	HTR5A ag 23.6 | MOR-DOR ag-2 inactive | HTR5A ag conf inactive
O=C(O)c1ccc(NS(=O)(=O)c2cc(Cl)ccc2Cl)cc1	HTR5A ag 15.9 | MOR-DOR ag-2 inactive | HTR5A ag conf inactive
O=C(Nc1ccc(F)c(F)c1)C1CCN(S(=O)(=O)c2cccc3nonc23)CC1	HTR5A ag 16.9 | MOR-DOR ag-2 inactive | HTR5A ag conf inactive
CCC(C)(C)C1CCC2(CC1)NC(=O)N(CC(=O)NCCc1c[nH]c3ccccc13)C2=O (stereo not given)	HTR5A ag 18.7 | MOR-DOR ag-2 inactive | HTR5A ag conf inactive
CCCCCC(C)NC(=S)NC(=O)c1cc(S(=O)(=O)N2CCOCC2)ccc1C (stereo not given)	HTR5A ag 14.6 | MOR-DOR ag-2 inactive | HTR5A ag conf inactive
CC1CC(C)CN(S(=O)(=O)N2CCCC(C(=O)NCCc3ccccc3)C2)C1 (stereo not given)	none
Cc1cc(C)c(-n2nnnc2SCC(=O)c2cccs2)c(C)c1	none
Clc1ccc(C(c2nnnn2C2CCCC2)N2CCN(Cc3ccncc3)CC2)cc1 (stereo not given)	none
Cc1cccc(S(=O)(=O)Nc2ccc(-c3cn4ccccc4n3)cc2)c1	none
COc1ccc(CNC(=O)c2ccc3nccnc3c2)cc1	HTR5A ag 19.1 | MOR-DOR ag-2 inactive | HTR5A ag conf inactive
COc1ccc(-c2[nH]ncc2CNCC(C)(C)N2CCOCC2)cc1F	none
O=C(O)CNS(=O)(=O)Cc1ccccc1	none
CC1=NN(C(N)=S)C(=O)C1N=Nc1c(C)n(C)n(-c2ccccc2)c1=O (stereo not given)	none
O=C(Nc1ccc(N2CCN(C(=O)c3cccs3)CC2)cc1)c1ccc(Br)o1	HTR5A ag 16.2 | MOR-DOR ag-2 inactive | HTR5A ag conf inactive
O=C(COc1cccc2ccccc12)Nc1cc(Cl)ccc1C(=O)O	none
Cc1ccc(C)c(NC(=O)c2cc([N+](=O)[O-])cc([N+](=O)[O-])c2)c1	none
CC(=O)Nc1ccc(SC[C@H](C)CN2CC[C@H](C(C)(C)C)CCC2=O)cc1	none
CC(C)c1ccc(C(=O)Nc2cccnc2)cc1	none
COc1cc(Br)c(C2CC(=O)Nc3cc(OC)c(OC)cc32)cc1OC (stereo not given)	none
Oc1cccc2ccc(Nc3ccccn3)nc12	HTR5A ag 15.5 | MOR-DOR ag-2 inactive | HTR5A ag conf inactive
Cc1ccc(SCC(=O)OC(C)C(=O)Nc2ccc(S(N)(=O)=O)cc2)cc1C (stereo not given)	none
O=C(Nc1nnc(SCC(=O)N2CCOCC2)s1)C1CC(=O)N(c2ccccc2)C1 (stereo not given)	HTR5A ag 17.0 | MOR-DOR ag-2 31.6 | HTR5A ag conf inactive
O=C1C2=C(NC(=S)NC2c2ccc(Cl)cc2)NC(c2ccc(Cl)cc2)N1c1ccc(Cl)cc1 (stereo not given)	none

Screening data (PubChem BioAssay)
